# Measured values published in the supplement of paper PMC11219838.
# System: Meloidogyne hapla J2
# Experiment: proportion of mobile M. hapla J2 relative to DMSO control (fraction of DMSO control); higher = more viable, less nematicidal, active = 0.7 or less
# Details: 60 µM; 5 days; temperature: 20 °C
# Method in brief: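 Two biological replicates were run and averaged, each on 96-well plates in which about 25 M. hapla J2 sat in distilled water per well. Compound was pinned in to give 60 µM final and 0.6% v/v DMSO, and the sealed plates were shaken at 200 rpm and 20 °C for 5 days before 2 µL 1 M NaOH was added. Mobility was scored microscopically and divided by the mean from the plate's DMSO-only wells, of which there were eight.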
row,Compound,proportion of mobile M. hapla J2
1,C=CCOc1cccc(-c2nc(-c3cccnc3)no2)c1,1.03 (inactive)
2,Cc1ccccc1OCc1nc(-c2ccc(F)cc2)no1,0.909 (inactive)
3,CC(C)c1ccc(NC(=O)CSc2nnc(-c3ccc(Br)cc3)o2)cc1,1.03 (inactive)
4,CC1CCN(C(=O)CSc2nnc(-c3cc4ccccc4o3)o2)CC1,0.996 (inactive)
5,Cc1cccc(C)c1NC(=O)CSc1nnc(-c2ccncc2)o1,0.908 (inactive)
6,CC(C)C(=O)Nc1ccccc1-c1nc(-c2ccccc2)no1,0.957 (inactive)
7,Clc1ccccc1-c1noc(-c2ccncc2)n1,0.953 (inactive)
8,Cc1ccc(-c2nc(-c3ccc4c(c3)OCO4)no2)cc1,1 (inactive)
9,Cc1ccc(-c2nc(-c3cccc(C(F)(F)F)c3)no2)cc1,1.04 (inactive)
10,Cc1ccc(-c2noc(COc3ccc(Cl)c(C)c3)n2)cc1,0.905 (inactive)
11,COc1nc(-c2ccc(C)cc2)ccc1-c1noc(-c2cccc(C)c2)n1,0.949 (inactive)
12,Cc1ccccc1OCc1nc(-c2ccc(NC(=O)c3ccc(Br)o3)cc2)no1,0.726 (inactive)
13,Cc1ccc(Cl)cc1NC(=O)CSc1nnc(-c2ccncc2)o1,0.913 (inactive)
14,Cc1ccccc1CSc1nnc(-c2ccco2)n1C,1.03 (inactive)
15,Cc1ccccc1-c1nnc(SCC(=O)Nc2cc(C(F)(F)F)ccc2N2CCOCC2)o1,0.934 (inactive)
16,Clc1ccc(-c2noc(-c3ccccc3Cl)n2)cc1,0.927 (inactive)
17,CC(C)(C)c1ccc(OCc2nc(-c3ccccc3)no2)cc1,0.987 (inactive)
18,COc1ccccc1-c1noc(-c2ccc(C(C)(C)C)cc2)n1,1.03 (inactive)
